The source of these data is PubChem BioAssay.

As usually defined, the AC50 is the concentration giving half of the maximal activity seen. As usually defined, the IC50 is the point on the concentration scale where inhibition reaches its midpoint. The viability is a read-out of living cells in per cent, often relative to untreated cells.

Test [1] in a line: growth inhibition of DIPG glioma cells, dose response, cell-based, SU-DIPG-XVII, MIPE5.0, CellTiter-Glo, qHTS (AID 1347060; cut-off not given, nearly all actives have AC50 up to about 26 µM;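 on AC50: cells exposed to compound for 48 hours before viability readout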). Particulars: SU-DIPG-XVII viability, CellTiter-Glo ATP luminescence. Background: ATP-based viability assays read luminescence as a measure of living cells.
Test [2] is described as follows: growth inhibition of DIPG glioma cells, dose response, cell-based, SU-DIPG-XIII, MIPE4.0, CellTiter-Glo, qHTS (AID 1347061; cut-off not given, nearly all actives have AC50 up to about 37 µM;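 further: cells exposed to compound for 48 hours before readout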). The note with it: SU-DIPG-XIII viability, CellTiter-Glo ATP luminescence.
A short description of test [3]: growth inhibition of DIPG glioma cells, dose response, cell-based, SU-DIPG-IV, MIPE4.0, CellTiter-Glo, qHTS (AID 1347063; cut-off not given, nearly all actives have AC50 up to about 30 µM;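 further: compound exposure lasted 48 hours before the viability readout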). Particulars: SU-DIPG-IV viability, CellTiter-Glo ATP luminescence.
The nature of test [4]: growth inhibition of DIPG glioma cells, dose response, cell-based, SU-DIPG-XIII, MIPE5.0, CellTiter-Glo, qHTS (AID 1347064; cut-off not given, nearly all actives have AC50 up to about 23 µM;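 further: cells exposed to compound for 48 hours before the viability read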). The note with it: SU-DIPG-XIII viability, CellTiter-Glo ATP luminescence.
Test [5] in a line: viability loss in pontine glioma line – cell-based, SU-DIPG-XXV, MIPE5.0, CellTiter-Glo, qHTS, dose response (AID 1347065; cut-off not given, nearly all actives have AC50 up to about 26 µM;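 further: cells exposed to compound for 48 hours before ATP readout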). The note with it: CellTiter-Glo ATP luminescence.
The nature of test [6]: SU-DIPG-XXV glioma cell viability, MIPE5.0 library, qHTS (AID 1347068; cut-off not given, nearly all actives have IC50 up to about 30 µM;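 on IC50: cells exposed to compound for 48 hours before viability readout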). (qHTS replaces the single test concentration by a dilution series.)
The nature of test [7]: sensitizers of A549 cells to miR-34 induction, primary screen, imaging, A549 dox-inducible miR-34, nuclei and caspase counts (AID 1347080;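 active means compounds whose cell count with miR-34 switched on is under 0.7 times the count with it off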). The note with it: A549 miR-34 inducible, Hoechst nuclei count, 48 h.
The nature of test [8]: modifiers of HSF1 nuclear foci, imaging, Selleck Cancer Library (AID 1347162; in the data active means plate-normalised HSF1 focus index below about 0.46). The note with it: human cells, at 10 µM; SSMD: measured here: HSF1 foci SSMD mean; cell count: measured here: cell number; plate-normalised HSF1 focus index: stronger effect = lower value.
A short description of test [9]: survival rescue of mitochondrial mutant cells in low glucose, primary screen, MELAS cybrids, Rieske KO mouse fibroblasts, CellTiter-Glo (AID 1508586;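 active means mean z-score across replicates of 1.96 or higher in either the MELAS or the Rieske mutant cell line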;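 further: z relative to plate mean and SD of compound and empty wells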).
Test [10] in a line: SU-DIPG-VI glioma cell viability, MIPE4.0 library, CellTiter-Glo luminescence, qHTS (AID 1347066; cut-off not given, nearly all actives have AC50 up to about 30 µM;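 further: cells exposed to compound for 48 hours before readout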). The note with it: CellTiter-Glo ATP luminescence.
Test [11] can be described thus: JHH-DIPG-1 glioma cell viability, MIPE5.0 library, CellTiter-Glo luminescence, qHTS (AID 1347067; cut-off not given, nearly all actives have AC50 up to about 26 µM;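 further: cells exposed to compound for 48 hours before readout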). Particulars: JHH-DIPG-1 glioma viability, CellTiter-Glo ATP luminescence.
Test [12] can be described thus: ovarian cancer cell viability with rucaparib, profiling panel, oncology-focused library, rucaparib conditional (AID 1508598). Particulars: patient-derived ovarian cancer cells, CellTiter-Glo viability, 144 h, stronger effect = lower value.
Setting [13] is: stronger effect = lower value, cell number ratio, induced over uninduced.
[14] abbreviates: measured here: relative caspase fold change +Dox/-Dox.
[15] abbreviates: measured here: total cells with miR-34 induction, stronger effect = lower value.
The mark [16] stands for this setting: measured here: total cells without miR-34 induction.
Setting [17] is: MELAS cybrid survival, CellTiter-Glo 48 h, stronger effect = higher value.
The mark [18] stands for this setting: Rieske KO mouse fibroblast survival, CellTiter-Glo 72 h.

Inconclusive results are not listed. Active and inactive are the calls of the source.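 How the source made its calls, unless noted: active means normalized viability below 100% at a tested concentration; inactive means the rest.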

Turning to `COc1cc(Nc2ncc(F)c(Nc3ccc4c(n3)N(COP(=O)(O)O)C(=O)C(C)(C)O4)n2)cc(OC)c1OC`, the concentration at half-maximal activity (AC50) in test [1] is 1.05 µM (active); in test [2] it was 1.87 µM (active); in test [3] it was 3.32 µM (active); in test [4], 3.72 µM (active); in test [5], 3.72 µM (active). For the same compound, in test [6], the IC50 was 4.68 µM (active). Further, the fold change in [7] (setting [13]) was 0.857 (inactive); in test [7] (setting [14]) it was 0.912. The cell count in test [7] (setting [15]) amounted to 1024; in test [7] (setting [16]), 1190; in [8], 7320. The compound also came in with an SSMD in test [8] of -2.78. In test [8], the plate-normalised HSF1 focus index was 0.825 (inactive). Besides, the z-score in [9] (setting [17]) is -0.637 (inactive); in test [9] (setting [18]) it was -0.181.

Turning to `CC1(C)CCC(CN2CCN(c3ccc(C(=O)NS(=O)(=O)c4ccc(NCC5CCOCC5)c([N+](=O)[O-])c4)c(Oc4cnc5[nH]ccc5c4)c3)CC2)=C(c2ccc(Cl)cc2)C1`, the AC50 in test [1] is 18.6 µM (active); in [3], 10.5 µM (active); in test [5], 0.417 µM (active); in test [10] it was 7.43 µM (active); in test [11], 13.2 µM (active). Further, the compound was called inactive in [2] and in test [6]. Besides, the fold change in test [7] (setting [13]) is 1.1 (inactive); in test [7] (setting [14]) it was 0.349. The cell count came out at 5370 in test [7] (setting [15]) and 4860 in test [7] (setting [16]). The z-score in [9] (setting [17]) was -0.355 (inactive); in test [9] (setting [18]), 0.0474.

As for `CC(=O)OC1C(C)OC(Oc2c(-c3ccc(O)cc3)oc3cc(O)cc(O)c3c2=O)C(O)C1OC(C)=O` (centres undefined), the compound was called inactive in test [1] and in test [2]. The AC50 in test [3] was 20.9 µM (active).

In the case of `N#CC(c1ccnc(NCCc2cccnc2)n1)c1nc2ccccc2s1` (centres undefined), the AC50 in test [1] is 11.8 µM (active); in test [3] it was 13.2 µM (active); in test [5], 11.8 µM (active); in test [11], 18.6 µM (active). The compound was classed as inactive in [2] and in test [6].

For the compound `CC(C)(C)c1cc(NC(=O)Nc2ccc(-c3cn4c(n3)sc3cc(OCCN5CCOCC5)ccc34)cc2)no1`, the concentration at half-maximal activity (AC50) was 23.5 µM (active) in test [1], 14.8 µM (active) in test [4], 16.6 µM (active) in test [5] and 20.9 µM (active) in test [11]. In addition, the call in test [2] and in test [6] was inactive. Further, the values for the fold change in test [7] (setting [13]) and in [7] (setting [14]) were 1 (inactive) and 0.781, respectively. The results for the cell count in test [7] (setting [15]), in test [7] (setting [16]) and in test [8] were 6520, 6510 and 7630, respectively. The SSMD in [8] stood at 0.734. In addition, the plate-normalised HSF1 focus index in test [8] was 1.05 (inactive). The z-score is 4.33 (active) in [9] (setting [17]) and -2.86 in test [9] (setting [18]). For the same compound, the viability in test [12] (at 0.000305 µM, OCI-C5x cells, with rucaparib 10 µM, 100% = cells with rucaparib alone) is 105% (inactive); in [12] (at 0.000305 µM, OCI-C5x cells, without rucaparib), 104% (inactive); in test [12] (at 0.000305 µM, OCI-P5x cells, with rucaparib 20 µM, 100% = cells with rucaparib alone), 87.1% (active); in test [12] (at 0.000305 µM, OCI-P5x cells, without rucaparib), 82.2% (active); in test [12] (at 0.00122 µM, OCI-C5x cells, with rucaparib 10 µM, 100% = cells with rucaparib alone), 112% (inactive); in test [12] (at 0.00122 µM, OCI-C5x cells, without rucaparib), 95% (active). Besides, the viability in test [12] (at 0.00122 µM, OCI-P5x cells, with rucaparib 20 µM, 100% = cells with rucaparib alone) is 93.1% (active); in [12] (at 0.00122 µM, OCI-P5x cells, without rucaparib), 87% (active); in test [12] (at 0.00488 µM, OCI-C5x cells, with rucaparib 10 µM, 100% = cells with rucaparib alone), 105% (inactive); in test [12] (at 0.00488 µM, OCI-C5x cells, without rucaparib), 88.6% (active); in [12] (at 0.00488 µM, OCI-P5x cells, with rucaparib 20 µM, 100% = cells with rucaparib alone), 91.7% (active); in [12] (at 0.00488 µM, OCI-P5x cells, without rucaparib), 93.5% (active). Besides, the viability in test [12] (at 0.0195 µM, OCI-C5x cells, with rucaparib 10 µM, 100% = cells with rucaparib alone) was 107% (inactive); in [12] (at 0.0195 µM, OCI-C5x cells, without rucaparib), 101% (inactive); in test [12] (at 0.0195 µM, OCI-P5x cells, with rucaparib 20 µM, 100% = cells with rucaparib alone), 103% (inactive); in [12] (at 0.0195 µM, OCI-P5x cells, without rucaparib), 93.7% (active); in [12] (at 0.0781 µM, OCI-C5x cells, with rucaparib 10 µM, 100% = cells with rucaparib alone), 111% (inactive); in test [12] (at 0.0781 µM, OCI-C5x cells, without rucaparib) it was 112% (inactive). The viability in [12] (at 0.0781 µM, OCI-P5x cells, with rucaparib 20 µM, 100% = cells with rucaparib alone) was 86.7% (active); in test [12] (at 0.0781 µM, OCI-P5x cells, without rucaparib), 90.6% (active); in [12] (at 0.313 µM, OCI-C5x cells, with rucaparib 10 µM, 100% = cells with rucaparib alone), 115% (inactive); in test [12] (at 0.313 µM, OCI-C5x cells, without rucaparib), 108% (inactive); in [12] (at 0.313 µM, OCI-P5x cells, with rucaparib 20 µM, 100% = cells with rucaparib alone), 82.2% (active); in test [12] (at 0.313 µM, OCI-P5x cells, without rucaparib), 99% (active). In addition, the viability is 108% (inactive) in test [12] (at 1.25 µM, OCI-C5x cells, with rucaparib 10 µM, 100% = cells with rucaparib alone); 128% (inactive) in test [12] (at 1.25 µM, OCI-C5x cells, without rucaparib); 83.4% (active) in test [12] (at 1.25 µM, OCI-P5x cells, with rucaparib 20 µM, 100% = cells with rucaparib alone); 87.4% (active) in test [12] (at 1.25 µM, OCI-P5x cells, without rucaparib); 100% (inactive) in test [12] (at 5 µM, OCI-C5x cells, with rucaparib 10 µM, 100% = cells with rucaparib alone); 107% (inactive) in [12] (at 5 µM, OCI-C5x cells, without rucaparib). The viability is 31.2% (active) in [12] (at 5 µM, OCI-P5x cells, with rucaparib 20 µM, 100% = cells with rucaparib alone) and 70.6% (active) in [12] (at 5 µM, OCI-P5x cells, without rucaparib).
